# Screening data from PubChem BioAssay.
# Only some compounds are listed: those with a hit (about 3.4% of all), similar ones and a draw of the others.
# Tau FP inhib – inhibitors of human tau fibril formation; P10636; K18 P301L tau heparin fibrillization, Alexa594 FP, 6 h; Potency, µM (doses to about 57.7 µM), for the others: top-dose activity, negative = inhibition, actives largely listed as inhibitors; actives 0.39% (n = 280,000); further: potency means the concentration at half of the fitted maximal effect; on the % scale 0 is the no-effect control and ±100 the full control effect; nearly all actives have a fitted effect of over 55% in size
# Target sequence (P10636 561-689 P618L limits assumed): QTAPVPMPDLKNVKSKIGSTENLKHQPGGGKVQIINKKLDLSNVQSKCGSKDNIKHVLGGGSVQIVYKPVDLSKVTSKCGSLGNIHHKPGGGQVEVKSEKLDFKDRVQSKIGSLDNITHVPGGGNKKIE
#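 Recombinant K18 P301L […], labeled with Alexa 594 at 0.24 uM over 15 uM unlabeled; heparin inducer 20 uM final; 37 C, 6 hr; FP endpoint.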
# GoLoco inh red – inhibitors of human Gai1-RGS12 GoLoco interaction (red fluorophore); Gai1:RGS12 GoLoco peptide FP, rhodamine, 10 min; Potency, µM (titrated, usually from 61.6 µM), for the others: top-dose activity, negative = inhibition, actives largely listed as inhibitors; actives 0.44% (n = 230,000); AID 880; active means well fitted inhibition curve with a large enough effect, not every such curve was filed as active; inactive means no such curve, though single readings can be large or run the other way; further: potency means the concentration at half of the fitted maximal effect; on the % scale 0 is the no-effect control and ±100 the full control effect; nearly all actives have a fitted effect of over 30% in size
# Target sequence (P63096 whole entry, looked up): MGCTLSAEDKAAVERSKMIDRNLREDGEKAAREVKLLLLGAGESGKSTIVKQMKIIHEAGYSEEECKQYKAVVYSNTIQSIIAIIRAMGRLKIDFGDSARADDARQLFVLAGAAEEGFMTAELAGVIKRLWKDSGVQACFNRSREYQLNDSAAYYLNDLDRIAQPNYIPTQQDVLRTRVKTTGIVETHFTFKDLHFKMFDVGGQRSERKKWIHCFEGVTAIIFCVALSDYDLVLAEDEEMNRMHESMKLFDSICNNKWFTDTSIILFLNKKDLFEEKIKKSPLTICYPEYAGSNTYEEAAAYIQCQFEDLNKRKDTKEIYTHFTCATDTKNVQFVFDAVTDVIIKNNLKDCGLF
# JMJD2E inh – JMJD2E (human) inhibition; actives 1.6% (n = 230,000); JMJD2E catalytic domain, FDH-coupled NADH fluorescence (FDH is formaldehyde dehydrogenase); Potency, µM (titrated, usually from 57.1 µM), inactives show top-dose activity change, negative = inhibition, hits mostly inhibitors; active means well fitted inhibition curve with a large enough effect, not every such curve was filed as active; inconclusive means small, poorly fitted or top-dose-only effect, or another doubt; inactive means no such curve, though single readings can be large or run the other way;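 further: potency means the concentration at half of the fitted maximal effect; 0% = wells with enzyme and -100% = buffer wells without enzyme; nearly all actives have a fitted effect of over 50% in size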
# Tau fluor counter – counter-screen for tau fibril formation inhibitors | actives 0.93% (n = 280,000) | Potency, µM (doses to about 57.7 µM), inactives show at the top dose activity change, negative = decrease | tau K18 P301L Alexa594 fluorescence, heparin fibrillization | AID 1463; further: potency means the concentration at half of the fitted maximal effect; on the % scale 0 is the no-effect control and ±100 the full control effect; nearly all actives have a fitted effect of over 55% in size
#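 Human tau K18 P301L (15 uM unlabeled, 0.24 uM Alexa 594-labeled) in 100 mM sodium acetate pH 7 with 20 uM heparin, 6 hr at 37 C. ThT 30 uM added, 1 hr ambient; Alexa 594 FP and total fluorescence read at 555/632 nm.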
# Tau ThT inhib – blocks human tau fibril formation measured by thioflavin T | P10636 | recombinant tau K18 P301L, heparin-induced fibrillization, ThT fluorescence | Potency, µM (top dose mostly 57.4 µM), for inactives: top-dose activity, negative = inhibition, most hits filed as inhibitors | actives 2.1% (n = 270,000) | AID 1460; further: potency means the concentration at half of the fitted maximal effect; on the % scale 0 is the no-effect control and ±100 the full control effect; nearly all actives have a fitted effect of over 55% in size
#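 Fibril formation assay: tau K18 P301L at 15 uM with trace Alexa 594 label, heparin inducer 20 uM, pH 7 sodium acetate buffer, 37 C for 6 hr; endpoint ThT signal.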
# Tau TEM fibril – Inhibits human tau fibrillization | shares compounds with Tau ThT inhib | recombinant tau K18 P301L fibrillization, TEM grading; active compounds read high | fibril grade (0 = clumped fibrils, 4 = only tiny pieces) (no concentration beside the values) | actives 70% (n = 45);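 active means compounds whose electron micrographs showed tau fibrils broken into shorter filaments or fragments, graded high on fibril breakup; inconclusive means micrographs gave an unclear fibril picture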
# tau sediment – reduces sedimented tau K18 P301L aggregates; shares compounds with Tau ThT inhib; recombinant tau K18 P301L (four-repeat tau fragment), sedimentation SDS-PAGE densitometry; inhibition, % at 100 µM; actives 50% (n = 110); in the data active means inhibition above about 40%; inconclusive means no clear call, values can overlap the other calls; inactive means below about 18%
# The depositor's hits bear a star; ? = inconclusive; . = no result given. Unless noted, the call rests on the fitted dose curve; in most records, active means well fitted curve in the direction sought with a large enough effect; inconclusive means small, poorly fitted or top-dose-only effect, or another doubt; inactive means no such curve, though single readings can be large; an effect the other way counts as inactive or inconclusive.
SMILES,Tau FP inhib,GoLoco inh red,JMJD2E inh,Tau fluor counter,Tau ThT inhib,tau sediment,others
Cc1ccc(CNC(=O)c2cc(-c3ccc(C)cc3)nc3n[nH]c(-c4cccc([N+](=O)[O-])c4)c23)cc1,1.5%,.,.,-10.6%,4.4%,.,
COc1ccccc1Cn1c(C2CC(=O)N(c3ccccc3OC)C2)nc2ccccc21 (centres undefined),4.0%,.,.,-15.2%,-12.8%,.,
Cc1ccc(N(C)S(=O)(=O)c2nnc(NC(=O)C3CCCCC3)s2)cc1,?,.,.,-3.5%,4.4%,12.0,
COc1ccc(NC(=O)Cn2cc(S(=O)(=O)N3CCN(c4ccccc4F)CC3)c3ccccc3c2=O)cc1Cl,12.6µM*,.,.,-13.6%,11.1%,7.0,
COCCCNC(=O)CCc1c(C)nc2cc(-c3ccc(Cl)cc3)nn2c1C,-0.6%,.,.,-9.4%,-7.7%,.,
COC(=O)c1c(NC(=O)CCCOc2ccc(C(C)(C)C)cc2)sc2c1C(C(=O)OC)CC2 (centres undefined),?,.,.,?,8.91µM*,?,Tau TEM fibril=0
O=C(Nc1nc2ccc(S(=O)(=O)N3CCCC3)cc2s1)c1ccc(F)cc1,-14.6%,.,.,-7.1%,15.6%,14.0,
Nc1ccc(-c2ccc3ccccc3n2)cc1,13.0%,8.0%,?,?,?,10.0,
CCCN1C(=O)/C(=C/c2ccc(N3CCOCC3)cc2)NC1=S,?,30.1%,1.0%,?,?,.,
Cc1nn(C)c(N)c1[N+](=O)[O-],6.4%,-3.9%,4.7%,-6.0%,-3.9%,.,
COc1ccc2[nH]c(=O)c(CNc3ccccc3OC)cc2c1,10µM*,16.2%,?,?,7.94µM*,61.0*,Tau TEM fibril=?
Cc1ccc(C(=O)Nc2nc(=O)n(C(=O)C3CC3)s2)cc1,?,6.7%,0.4%,-22.5%,8.91µM*,49.0*,Tau TEM fibril=?
O=C(Cn1c(=O)n(-c2ccc(Cl)cc2)c(=O)c2sc3ccccc3c21)NC1CCCCC1,?,.,.,-8.8%,-3.1%,.,
COc1cccc(CNC(=O)COCc2cc(-c3ccc4c(c3)OCO4)on2)c1,3.5%,.,.,-8.6%,-12.7%,.,
Cc1ccc(S(=O)(=O)NCC(c2ccc(N(C)C)cc2)N2CCc3ccccc32)cc1C (centres undefined),6.5%,.,.,?,?,.,
Cn1ncc(Cl)c1C(=O)Nc1cccc(Cl)c1,?,-28.4%,-1.8%,-27.8%,12.6µM*,93.0*,Tau TEM fibril=3*
COc1ccccc1NC(=O)c1ccc(-c2nc(COc3ccc(C)cc3)c(C)o2)cc1,-0.9%,.,.,-14.7%,-9.5%,.,
COc1cc2ccccc2cc1C(=O)Nc1ccc2oc(-c3ccccc3)nc2c1,0.7%,.,.,-12.0%,8.7%,.,
CC(Oc1ccc(Br)cc1)c1nc2c3ccccc3nc(=S)n2[nH]1 (centres undefined),-7.6%,4.6%,-2.6%,?,?,.,
CCN(c1ccccc1)S(=O)(=O)c1nnc(NC(=O)C(C)(C)C)s1,?,.,.,1.7%,?,18.0,
CN(C(=S)Nc1cccnc1)c1ccc(O)cc1,3.16µM*,-14.3%,?,?,2µM*,51.0*,Tau TEM fibril=2*
CCCC1=NN2C(=N)/C(=C\c3cc(C)n(Cc4ccccc4)c3C)C(=O)N=C2S1,4.4%,5.4%,?,-12.8%,-18.1%,.,
